# In PubChem BioAssay (NCATS):
# “And” between values parts separate entries of the source, which are not always exact repeats. Equal values may be shown once. Results filed as inconclusive are left out. Where a call stands in place of a potency, no number is given. Where a structure was tested more than once in an assay, its records may differ in their call. The source made the active and inactive calls. Calls follow the shape of the dose curve; as a rule, active = well fitted curve in the direction sought with a large enough effect; inconclusive = small, poorly fitted or top-dose-only effect, or another doubt; inactive = no such curve, though single readings can be large; an effect the other way counts as inactive or inconclusive. Residues, ends and D or L forms follow the SMILES beside them. *: point of attachment. Cbz = O=C(OCc1ccccc1)*
# What was measured:
# [1] = biological target: Guanine nucleotide-binding protein G(i) subunit alpha-1 (Homo sapiens) (UniProt P63096); assay: qHTS Assay for Inhibitors of RGS12 GoLoco Motif Activity (Green Fluorophore) (AID 879);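 also: negative values mean loss of peptide binding seen as reduced polarization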
# Guanine nucleotide-binding protein G(i) subunit alpha-1 (Homo sapiens), sequence (P63096 whole entry, looked up): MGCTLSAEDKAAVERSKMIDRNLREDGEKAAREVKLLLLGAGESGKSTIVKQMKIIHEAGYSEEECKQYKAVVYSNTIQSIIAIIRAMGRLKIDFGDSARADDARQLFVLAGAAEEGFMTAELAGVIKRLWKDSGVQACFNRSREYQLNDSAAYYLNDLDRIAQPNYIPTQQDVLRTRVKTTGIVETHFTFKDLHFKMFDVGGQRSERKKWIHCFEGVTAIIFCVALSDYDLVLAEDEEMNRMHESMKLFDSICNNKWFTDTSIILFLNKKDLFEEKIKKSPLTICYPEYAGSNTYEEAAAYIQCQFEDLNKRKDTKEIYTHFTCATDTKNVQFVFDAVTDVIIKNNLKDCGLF
# How it was run: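 Fluorescence polarization assay: 50 nM Gαi1 with 10 nM FITC-labeled RGS12 GoLoco peptide in 10 mM Tris pH 7.5, 150 mM NaCl, 0.1 mM GDP, 0.05% NP40, 10 min at room temperature with compound.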
# [2] = biological target: Cytochrome P450 3A4 (Homo sapiens) (UniProt P08684); assay: qHTS Assay for Inhibitors and Substrates of Cytochrome P450 3A4 (AID 884); also: nearly all actives have a fitted effect of over 50% in size; also: potency is read from the fitted curve at half-maximal effect
# Cytochrome P450 3A4 (Homo sapiens), sequence (P08684 whole entry, looked up): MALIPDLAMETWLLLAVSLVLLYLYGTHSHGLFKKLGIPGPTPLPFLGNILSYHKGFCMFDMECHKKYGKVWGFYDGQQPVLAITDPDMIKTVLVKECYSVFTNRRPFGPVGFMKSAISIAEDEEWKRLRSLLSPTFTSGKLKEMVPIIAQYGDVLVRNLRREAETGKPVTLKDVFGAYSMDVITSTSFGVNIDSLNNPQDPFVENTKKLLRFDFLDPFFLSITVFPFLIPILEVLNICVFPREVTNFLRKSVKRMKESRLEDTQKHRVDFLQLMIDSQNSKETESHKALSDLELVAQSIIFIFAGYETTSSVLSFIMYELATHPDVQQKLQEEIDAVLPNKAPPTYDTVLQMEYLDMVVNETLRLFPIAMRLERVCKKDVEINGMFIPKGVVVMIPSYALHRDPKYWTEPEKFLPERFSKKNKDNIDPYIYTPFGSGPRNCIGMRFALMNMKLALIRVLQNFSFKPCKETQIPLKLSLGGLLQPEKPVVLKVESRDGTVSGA
# How it was run: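 20 nM human CYP3A4 with 25 uM Luciferin-PPXE (at KM) in 200 mM KPO4, preincubated 10 min with compound; NADPH regeneration started a 60 min RT reaction. Luciferin detected by luminescence, normalized to 57 uM ketoconazole as full inhibition.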
# [3] = biological target: Cytochrome P450 3A4 (Homo sapiens) (UniProt P08684); assay: qHTS Assay for Activators of Cytochrome P450 3A4 (AID 885); also: nearly all actives have a fitted effect of over 65% in size; also: potency is read from the fitted curve at half-maximal effect
# How it was run: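 Steps: enzyme/substrate mix dispensed; compound added, 10 min RT; NADPH regeneration solution added, 60 min RT; luciferin detection buffer stops reaction; 20 min later luminescence measured.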
# [4] = biological target: Cytochrome P450 2D6 (Homo sapiens) (UniProt P10635); assay: qHTS Assay for Inhibitors and Substrates of Cytochrome P450 2D6 (AID 891); also: nearly all actives have a fitted effect of over 60% in size; also: potency is read from the fitted curve at half-maximal effect
# Cytochrome P450 2D6 (Homo sapiens), sequence (P10635 whole entry, looked up): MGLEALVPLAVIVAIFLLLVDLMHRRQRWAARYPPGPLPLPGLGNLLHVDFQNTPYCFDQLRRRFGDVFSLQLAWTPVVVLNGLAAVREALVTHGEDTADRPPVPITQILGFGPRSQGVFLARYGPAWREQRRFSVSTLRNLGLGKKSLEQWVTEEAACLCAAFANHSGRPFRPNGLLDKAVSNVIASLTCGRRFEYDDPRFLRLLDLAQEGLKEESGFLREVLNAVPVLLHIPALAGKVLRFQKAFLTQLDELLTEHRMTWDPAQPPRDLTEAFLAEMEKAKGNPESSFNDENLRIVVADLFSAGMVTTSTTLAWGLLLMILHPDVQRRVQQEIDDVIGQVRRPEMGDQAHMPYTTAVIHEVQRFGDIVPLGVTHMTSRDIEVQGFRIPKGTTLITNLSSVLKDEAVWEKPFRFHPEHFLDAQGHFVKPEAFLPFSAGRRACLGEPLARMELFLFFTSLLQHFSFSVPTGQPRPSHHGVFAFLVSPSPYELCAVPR
# How it was run: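 Human CYP2D6 (5 nM) with 30 uM Luciferin-ME EGE (at Km) in 100 mM KPO4, compound preincubated 10 min, then NADPH regeneration system for 60 min at room temperature. Luciferin read by luminescence; normalized to 1.43 uM quinidine.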
SMILES,Potency [1],Potency [2],Potency [3],Potency [4]
CCCCOC(=O)NS(=O)(=O)c1sc(CC(C)C)cc1-c1ccc(Cn2c(CC)nc3c(C)cc(C)nc32)cc1,inactive,3.16 µM (active),inactive,
c1ccc2c(c1)CC(N1CCN(c3cccc4c3OCCO4)CC1)C2,inactive,inactive,25.1 µM (active),
CN(C)S(=O)(=O)c1ccc2c(c1)/C(=C/c1cc3c([nH]1)CCCC3)C(=O)N2,inactive,5.01 µM (active),inactive,
CCCCCCCC/C=C\CCCCCCCC(=O)NCCc1ccc(O)c(O)c1,inactive,3.16 µM (active),inactive,
CC(C)(C)c1cc(/C=C(\C#N)C(N)=S)cc(C(C)(C)C)c1O,inactive,3.98 µM (active),inactive,
CC(C)(CO)Cc1cc(C(C)(C)C)c(O)c(C(C)(C)C)c1,inactive,2.51 µM (active),inactive,inactive
O=c1onc2cnc3ccccc3n12,inactive,10 µM (active),inactive,inactive
Cc1ccc([N+](=O)[O-])cc1S(=O)(=O)N(C)C,inactive,inactive,inactive,
CCCCCCCCCCC/C=C\C(C)(C)/C=C\CCCC(=O)O,inactive,inactive,,
CC(C)Cn1c(=O)n(C)c(=O)c2[nH]cnc21,inactive,3.98 µM (active) and 15.8 µM (active) and 12.6 µM (active),inactive,
O=C(OCCN1CCOCC1)C1(c2ccccc2)CCCCC1,inactive,3.16 µM (active) and 1.58 µM (active),inactive,
NC/C=C\C(=O)O,inactive,inactive,,inactive
Cn1c(=O)c2[nH]c(C3CCCC3)nc2n(C)c1=O,inactive,39.8 µM (active),inactive,
O=C(O)c1ccccc1Nc1cccc(OCc2ccc3ccccc3n2)c1,inactive,1.58 µM (active),inactive,inactive and 7.94 µM (active)
O=C(O)C1=CCNCC1,inactive,inactive,,
COc1ccc(NC(=O)c2ccc(-c3ccc(-c4noc(C)n4)cc3C)cc2)cc1N1CCN(C)CC1,inactive,inactive,,
Nc1ncnc2c1c(-c1ccc(Oc3ccccc3)cc1)cn2C1CCCC1,inactive,inactive,3.16 µM (active),

SMILES,Potency [1],Potency [2],Potency [3],Potency [4]
Nc1ccc(-c2nc3ccc(-c4nc5ccc(N)cc5[nH]4)cc3[nH]2)cc1,inactive,0.0631 µM (active),inactive,
N#C/C(=C\c1ccc(O)c(O)c1)C(=O)NCCc1ccccc1,inactive,3.98 µM (active),inactive,
O=C(O)c1cccnc1C(=O)O,inactive,inactive,,inactive
Nc1ccc(-c2ccc3ccccc3n2)cc1,inactive,3.98 µM (active),inactive,
N[C@@H](Cc1ccc(O)c(I)c1)C(=O)O,inactive,inactive,,
O=S(=O)(c1cccc2c(Cl)cccc12)N1CCCNCC1,inactive,5.01 µM (active) and 3.98 µM (active),inactive,
O=C1NC(=O)c2cc(Nc3ccccc3)c(Nc3ccccc3)cc21,inactive,1.58 µM (active),inactive,
CCCCCCN(CCCCCC)C(=O)Cc1c(-c2ccc(F)cc2)[nH]c2ccccc12,inactive,2.51 µM (active),inactive,inactive
C[C@H](NC(=O)/C(C#N)=C/c1ccc(O)c(O)c1)c1ccccc1,inactive,3.16 µM (active),inactive,inactive
CNc1cc(NS(=O)(=O)c2ccc(N)cc2)nc(NC)n1,inactive,0.794 µM (active),inactive,
Cc1nc(N=Nc2cc(S(=O)(=O)O)c3cc([N+](=O)[O-])cc(S(=O)(=O)O)c3c2)c(COP(=O)(O)O)c(C=O)c1O,inactive,inactive,inactive,inactive
c1ccc(CN2CCC3(CCCc4ccccc43)CC2)cc1,inactive,inactive,25.1 µM (active),0.251 µM (active)
N=C(N)SCCN,inactive,3.16 µM (active),inactive,
CC(C)[C@H](NC(=O)OCc1ccccc1)C(=O)N[C@H](C=O)Cc1ccccc1 (Cbz-Val-Phe-aldehyde),inactive,6.31 µM (active),inactive,
COc1cc(N)c(Cl)cc1C(=O)OCCN1CCCCC1,inactive,15.8 µM (active),inactive,
CCCc1c(-c2ccc(O)cc2)nn(-c2ccc(O)cc2)c1-c1ccc(O)cc1,inactive,2.51 µM (active),inactive,39.8 µM (active)
